Screening data from PubChem.
Shiga inhibitor: blocks Shiga toxin action in Vero cells. inhibition, % at 38.7 µM. Vero cells, Shiga toxin protein synthesis inhibition reporter. 290,000 compounds, 9.2% hits; in the data active = inhibition mostly above about 28%, no sharp cut-off; inactive = mostly below about 43%; note: 0% is about no effect
AmpC no deterg: blocks E. coli AmpC beta-lactamase in detergent-free assay; P00811; AmpC nitrocefin hydrolysis, absorbance 480 nm, 0.0001% Triton; Potency, µM (doses to about 57.1 µM), inactives show at the top dose activity change, negative = inhibition, usual class: inhibitors; 330,000 compounds, 0.52% hits; AID 485341;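 note: potency is the fitted concentration of half-maximal effect; plate controls were no compound for no effect and no enzyme for full effect; nearly all actives have a fitted effect of over 20% in size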
Target sequence (P00811 whole entry, looked up): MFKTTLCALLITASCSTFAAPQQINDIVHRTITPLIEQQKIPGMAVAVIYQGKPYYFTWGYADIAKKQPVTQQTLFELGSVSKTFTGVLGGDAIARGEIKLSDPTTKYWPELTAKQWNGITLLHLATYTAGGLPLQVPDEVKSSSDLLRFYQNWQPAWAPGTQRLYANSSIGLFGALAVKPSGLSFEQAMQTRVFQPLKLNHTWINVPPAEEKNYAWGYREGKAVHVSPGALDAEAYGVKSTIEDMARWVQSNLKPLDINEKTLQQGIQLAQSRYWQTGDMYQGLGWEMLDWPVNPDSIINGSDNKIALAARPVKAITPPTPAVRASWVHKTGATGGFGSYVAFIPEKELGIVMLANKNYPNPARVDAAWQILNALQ
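20 mM phosphate pH 7.0 + 0.01% (detergent screen) or 0.0001% Triton X-100; 5.3 nM AmpC reagent; cpd preinc 15 min RT; nitrocefin (800 uM stock) to start; A480 q20 s × 4 min; Activity was normalised to no-enzyme and no-compound control wells.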
CHX counter: counter-screen for Shiga toxin inhibitors: cycloheximide protein synthesis inhibition | 300,000 compounds, 12% hits | max response, % | cell reporter, cycloheximide protein synthesis inhibition counterscreen; in the data active = max response mostly above about 13%, no sharp cut-off; inactive = mostly below about 14%; note: read at 38.3 µM for the half of the compounds with a filed dose; 0% is about no effect
AmpC inh detg: blocks E. coli AmpC beta-lactamase in detergent assay; AmpC hydrolysis of nitrocefin, absorbance 480 nm, 0.01% Triton; Potency, µM (doses to about 114 µM), inactives show top-dose activity change, negative = inhibition, actives largely listed as inhibitors; 370,000 compounds, 0.041% hits; AID 485294;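 note: potency is the fitted concentration of half-maximal effect; 0% = no-compound wells and -100% = no-enzyme wells; nearly all actives have a fitted effect of over 25% in size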
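AmpC (5.3 nM in the dispensed reagent) in 20 mM phosphate pH 7.0 with 0.01% (detergent screen) or 0.0001% Triton X-100 was preincubated with compounds for 15 min at room temperature. Nitrocefin was then added from an 800 uM solution, and hydrolysis was followed at 480 nm.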
NS1 inh: blocks influenza NS1 protein function; Potency, µM (titrated, usually from 46.1 µM), for the others: at the top dose activity, positive = more growth; 270,000 compounds, 0.4% hits; AID 2326; calls by dose curve; note: potency is the fitted concentration of half-maximal effect; actives are rising curves; nearly all actives have a fitted effect of over 50% in size
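S. cerevisiae expressing influenza A NS1, grown in glucose, washed, then diluted 1:100 into pH 6.0 -URA galactose medium with 23 nl compound. Growth recovery read as OD600; NS1-free strain serves as control.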
Numbers without * were called inactive; ? = inconclusive; · = not tested or not shown; [ ] = dose if it differs, or a comment. This is one part of a sample in which hits are shown more often than they occur. Unless noted, calls come from the whole dose curve; as a rule, active = well fitted curve in the direction sought with a large enough effect; inconclusive = small, poorly fitted or top-dose-only effect, or another doubt; inactive = no such curve, though single readings can be large; an effect the other way counts as inactive or inconclusive.

SMILES	Shiga inhibitor	AmpC no deterg	CHX counter	AmpC inh detg	NS1 inh
Brc1ccc(-c2cnc(-c3cccs3)o2)cc1	92*	9%	36*	-13%	-42%
Cc1cc(C(=O)COC(=O)C(C)NC(N)=O)c(C)n1Cc1ccco1 (configuration not stated)	94*	-15%	35*	2%	·
N#CC1=C(N)SC(N)=C(C#N)C1c1ccc(C(F)(F)F)cc1	6	-31%	-2	-14%	5%
O=Cc1ccccc1OCCCOc1cccc2cccnc12	56*	21%	24*	3%	-78%
CC(C)[C@H](NC(=O)NC1CCCC1)C(=O)O	-11	-15%	-1	-12%	-2%
COc1ccc(S(=O)(=O)N2CCCCCC2)cc1C(=O)OCC(=O)NC(C)(C)C	-2	68%	-3	-6%	·
Cc1ccc2c(c1)N(C(=O)Nc1cccc(C)c1C)CCO2	·	·	·	2%	·
Cc1ccc(N2C(=S)N=C(Nc3ccccc3C)C23CCOC(C)(C)C3)cc1 (configuration not stated)	3	-16%	2	0%	18%
O=C(CC1Oc2ccccc2NC1=O)NCCCN1CCOCC1 (configuration not stated)	25	2.5µM*	-1	?	-6%
C=C(C)c1ccccc1 (tested in a mixture with another compound)	·	·	·	·	-3%
COc1ccc(-c2csc(C)n2)cc1	56*	-2%	31*	6%	-15%
O=C(NCCS(=O)(=O)N1CCN(c2cccc(Cl)c2)CC1)C(c1ccccc1)c1ccccc1	·	·	·	0%	·
O=C(Cc1ccccc1)Nc1sc2c(c1C(=O)Nc1ccc(Cl)cc1)CCOC2	10	·	3	·	·
CCOc1ccc(/C(O)=C2/C(=O)C(=O)N(c3nc(C)c(C)s3)C2c2ccco2)cc1 (configuration not stated)	123*	?	18*	?	-50%
CCn1c(=N)c(C(=O)NC2CCCC2)cc2c(=O)n3ccccc3nc21	·	·	·	1%	·
Cc1ccc(NC(=O)c2cc(-c3ccc(C)c(C)c3O)n[nH]2)cc1C	6	-23%	0	-17%	5%
CCCOc1ccccc1N1C(=O)CC(N(O)c2ccccc2)C1=O (configuration not stated)	28	10%	14*	1%	0%
O=C(O)c1ccc2c(c1)C(=O)N([C@H](Cc1ccc(O)cc1)C(=O)O)C2=O	-6	-4%	0	?	·
CCOC(=O)C/C(C)=N/NC(=O)c1cccs1	71*	-47%	22*	-4%	-6%
Cc1ccc(-c2csc(NC(=O)c3ccccc3F)c2C(=O)O)cc1	100*	-35%	39*	2%	-46%
c1ccc(NCc2ccccn2)cc1	95*	-12%	18*	-14%	5%
Clc1ccc(NCc2ccsc2)cc1	27*	-32%	13*	-8%	11%
Cc1cc(C(=O)N/N=C/c2cccc([N+](=O)[O-])c2O)n[nH]1	20	-40%	18*	?	-30%
O=C1CCCN1CCCNc1ncnc2c1[nH]c1ccc(Cl)cc12	57	-4%	13*	-1%	-24%
COc1cnn(-c2cccc(C)c2)c(=O)c1Cl	15	-10%	19*	?	10%
SMILES	Shiga inhibitor	AmpC no deterg	CHX counter	AmpC inh detg	NS1 inh
CCOC(=O)c1ccc2nc(NC(=O)C(C)C)sc2c1	59*	-16%	44*	2%	-32%
O=C(c1cccc(S(=O)(=O)N2CCCC2)c1)N1CCN(Cc2ccccc2)CC1	·	84%	·	-3%	·
CN(C)c1cccc(C(=O)Nc2cccc(S(=O)(=O)NC3=NCCC3)c2)c1	70*	-18%	33*	-2%	16%
Cc1cccc(NC(=O)c2ccc3snnc3c2)c1	·	·	·	14%	·
CCN(CC)Cc1c(O)ccc2occ(C(=O)c3ccc(OC)cc3)c12	19	-48%	15*	-6%	-9%
CCN(CC)c1ccc(NC(=O)CSc2nc3ccccc3c(=O)[nH]2)cc1	1	20µM*	-3	?	-12%
C/C(=N\NC(=O)c1ccco1)c1cc(Cl)sc1Cl	71*	-7%	25*	1%	-35%
c1ccc2sc(NC3=NCN(Cc4ccc5c(c4)OCO5)CN3)nc2c1	-7	-6%	-2	-15%	-3%
O=C(Oc1ccc(Cl)c2ccccc12)N1CCCCC1	72*	-10%	32*	-1%	-4%
COC(=O)c1ccc(Sc2ccc(C)cc2)c(N)c1	57*	-11%	57*	-1%	-116%
CCCCOc1ccc(-c2nonc2NC(=O)c2ccco2)cc1	·	·	·	3%	·
CC/C(=N/NC(=O)c1ccc(Br)o1)c1ccc(Cl)cc1	125*	-37%	39*	2%	-5%
Cc1ccc(NC(=O)C2=NNC(=O)CC2)cc1S(=O)(=O)Nc1ccc(SC(F)F)cc1	·	-33%	·	3%	·
O=C(NC1CCCC1)c1cc(-c2ccc(F)cc2)on1	96*	2%	46*	-1%	-10%
CC(SCc1ccccc1)C(=O)Nc1ccc(F)cc1 (configuration not stated)	36	-18%	20	-10%	·
O=C(Nc1ccccc1C(=O)Nc1ccc(Br)cn1)c1ccccc1Cl	·	-23%	·	?	·
O=[N+]([O-])c1ccccc1-c1cc(-c2cc(Cl)ccc2O)n[nH]1	50	-26%	22*	-12%	-48%
CC1(C)O[C@H]2[C@@H](c3[nH]nc4c(=O)[nH]c(=O)[nH]c34)OC[C@H]2O1	·	·	·	·	-6%
O=c1oc2c(CN3CCOCC3)c(O)ccc2c2ccccc12	47	-23%	44*	?	-8%
N#CCc1ccc(C(=O)c2ccccc2)s1	44	?	18*	2%	1%
Cc1cccc(NC(=O)CS(=O)CC(=O)Nc2cnc3ccccc3c2)c1C (configuration not stated)	-18	11%	6	?	-12%
Cc1cc(C)cc(NS(=O)(=O)c2c(C)nc3scc(C)n3c2=O)c1	·	·	·	9%	·
O=C(Cn1cnc2ccccc21)OCC(=O)N1CCCCC1	·	-8%	·	·	·
CN(C(=O)CSc1nc2ccccc2n1CC(=O)N(C)C1CCCCC1)c1ccccc1	·	·	·	12%	·
O=S(=O)(Nc1ccccc1)c1ccc(-c2csnn2)cc1	11	-45%	-3	5%	1%
SMILES	Shiga inhibitor	AmpC no deterg	CHX counter	AmpC inh detg	NS1 inh
CCOc1ccc(Br)cc1S(=O)(=O)Nc1cccc(S(=O)(=O)Nc2ccccc2C(=O)O)c1	·	-29%	·	·	·
Cc1ccccc1C(=O)Nc1ccccc1-c1nnn(CC(=O)Nc2ccc3c(c2)OCCO3)n1	41	-38%	38*	2%	0%
Cc1ccc(C)c(NC(=O)Nc2ccc3c(c2)OCO3)c1	55*	-35%	47*	2%	2%
Cc1cc(NC(=O)c2ccc(N3CCCC3)c([N+](=O)[O-])c2)no1	23	-29%[11.4 µM]	20*	?	·
COc1ccc(-c2nc(-c3cccnc3)no2)cc1	59*	-10%	45*	5%	-6%
CCCCNC(=O)c1ccc(CS(=O)(=O)c2ccccc2OC)o1	1	-13%	-7	0%	1%
